CCT modulator: changes cytosolic chaperonin activity | purified chaperonin ATPase assay, HTRF ADP detection, 30 min | activity change, % (concentration not given with the values), hits read low | 0.3% of 360,000 active; in the data active means activity change below about -30%
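TRiC (40 or 20 nM final, by batch activity) in 30 mM Tris pH 7.4, 100 mM KCl, 5 mM MgCl2, 1 mM DTT was treated with compound at 76 uM single dose, then 10 uM ATP, 30 min at 37 °C. ADP was read by HTRF Transcreener.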
Six1-Eya2 blk: inhibitors of human Six1/Eya2 interaction | Q15475+O00167 | AlphaScreen GST-Six1/His-Eya2 binding, biochemical; hits give low values | activity change, % (test concentration not listed) | 0.56% of 360,000 active | AID 651725
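Compounds are tested against tagged Six1 and Eya2 proteins bridged by glutathione donor and nickel acceptor beads; after a one-hour incubation at 37 °C without light, AlphaScreen emission is recorded.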
CtBP-E1A inh: CtBP/E1A binding inhibition. AlphaScreen GST-E1A/His-CtBP binding, 1536-well; hits give low values. activity change, % (concentration not given with the values). 0.49% of 340,000 active. AID 651724
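Steps: dispense buffer (Tris pH 8.0, NaCl 300 mM, TCEP 1 mM, BSA, Tween 20); add 5X protein mix (GST-E1A, His-CtBP, 125 nM each); pin 23 nL compound; 2 h at 37 °C, dark; add 5X beads (50 ug/mL); 1 h; read.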
Eya2 phos inh: inhibitors of human Eya2 phosphatase activity; O00167; recombinant Eya2, OMFP fluorescence dephosphorylation (OMFP is methylfluorescein phosphate); Potency, µM (top dose mostly 76.9 µM), actives largely listed as inhibitors; 0.006% of 330,000 active; AID 488837; active means well fitted inhibition curve with a large enough effect; inconclusive means small, poorly fitted or top-dose-only effect, or effect the other way
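Eya2 (0.2 uM) preincubated 10 min at ambient with compound, then OMFP substrate added at 50 uM; 10 min reaction in 50 mM HEPES pH 7.5, 50 mM NaCl, 5 uM MgCl2, 0.05% BSA, 1 mM DTT. Fluorescence read at Ex 485/Em 525 nm.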
PI4K2A inh: blocks human PI4K2A kinase activity; Q9BTU6; purified PI4K2A, ADP-Glo luminescence, 1 h; hits give low values; activity change, negative = inhibition, % at 76.9 µM; 0.13% of 420,000 active; in the data active means activity change below about -50%; inconclusive means mostly about -30% to -49%
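Compounds are screened against recombinant PI4K2A using PI as substrate and ATP, the latter dispensed at 300 microM. Reactions run one hour at ambient temperature before ADP-Glo detection; full inhibition defined by wells lacking enzyme.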
Hits are given with their value; - = inactive; ? = inconclusive; . = no result shown. Compounds with a hit are over-represented: about 0.97% of the library has one in this group of screens. Unless noted, no stated cut-off is given here; in the data, active means activity change below about -65%; inconclusive means mostly about -30% to -63%; inactive means weaker than that.

SMILES | CCT modulator | Six1-Eya2 blk | CtBP-E1A inh | Eya2 phos inh | PI4K2A inh
Cc1cc2c(s1)c(C#N)c(C(=O)NCc1ccccc1F)n2C | . | . | . | - | .
CCCc1ccc2oc(C(=O)NCCN3CCCC(O)C3)c(C)c2c1 (configuration not stated) | - | - | - | - | -
Cc1nn(C)c(Cl)c1S(=O)(=O)N[C@@H](c1ccccc1)[C@]1(C)C[C@H]1[C@@H](C)C(=O)Nc1ccc2ccccc2c1 | -69.6 | - | - | - | -
S=C(Nc1ccc(Cl)cc1Cl)N1CCCCC1 | -65.9 | - | - | - | -
Cc1cc(NC(=O)CSc2nnc(CNC(=O)c3cccc(C(F)(F)F)c3)o2)no1 | - | -72.2 | -78.4 | - | -
O=C(CCc1ccc(S(=O)(=O)N2CCOCC2)cc1)N/N=C/c1ccc(O)c(O)c1O | - | -68 | -73 | - | -
COc1cc2nc(NCCC(C)C)n3nc(-c4ccccc4)nc3c2cc1OC | . | . | . | . | -
Cc1c(C(=O)Nc2ccc(C(=O)O)cc2)nnn1-c1ccccc1 | . | . | . | . | -
O=C(CN1C(=O)c2ccccc2C1=O)OCC(=O)c1ccc(F)cc1 | - | - | - | - | -
CN(C)CCCO[C@@H]1[C@H]2OC(C)(C)O[C@H]2O[C@@H]1C(O)CO (some centres not stated) | . | . | . | . | -
CC(C)(C)c1ccc(C(=O)CCCN2CCC(OC(c3ccccc3)c3ccccc3)CC2)cc1 | . | . | . | - | -
Cc1cc2c(n1-c1ccc(C(=O)NCCc3ccc(Cl)cc3)cc1)CCC(C)C2 (configuration not stated) | . | . | . | . | -
CN(C)S(=O)(=O)c1ccc(N2CCCC2)c(C(=O)NNC(=O)c2ccc(F)cc2)c1 | -60.7 | - | . | - | -
COc1ccccc1CNC(=O)CCCCn1c(=O)c2ccccc2n(CC(=O)Nc2cccc(Cl)c2)c1=O | . | . | . | . | -
O=C(Nc1nc(-c2ccccn2)cs1)c1ccc2c(c1)OCCO2 | - | -82 | ? | - | -
Cc1ccc(-n2c(=O)c3ccc(C(=O)NCc4ccco4)cc3n(CC(=O)Nc3ccc(C)c(F)c3)c2=O)cc1 | . | . | . | . | -
COc1ccc(CNC(=O)CN(C(=O)c2csnn2)c2ccc(C(C)=O)cc2)cc1 | -40 | - | - | - | -
Cc1ccccc1C(=O)N1CC/C(=N\OS(=O)(=O)O)c2ccc(Cl)cc21 | . | . | . | . | -
CCOC(=O)c1c(NC(=O)c2nc(S(C)(=O)=O)ncc2Cl)sc(C(C)=O)c1C | . | . | . | . | -
CCn1c(C)nc2cc(C(=O)N/N=C/c3ccccc3)ccc21 | - | - | - | - | -
Cc1ccc(-n2nc3c(N4CCCC(C(=O)NCc5ccccc5C)C4)nnc(C)c3c2C)cc1 (configuration not stated) | . | . | . | . | -
CN1/C(=C/C(=S)NC(=O)C2(C)CC2(Cl)Cl)C(C)(C)c2ccccc21 (configuration not stated) | - | -66 | -72 | - | -
O=C1C(O)=C(O)C(=O)c2ccccc21 | - | - | - | . | -50
O=C(Cn1c(=O)c2cccn2c2cccnc21)NCc1cccc(F)c1 | . | . | . | . | -
CC[n+]1c(/C=C/C=C2/N(C)c3ccccc3C2(C)C)sc2ccccc21 | . | . | . | - | ?
SMILES | CCT modulator | Six1-Eya2 blk | CtBP-E1A inh | Eya2 phos inh | PI4K2A inh
CCOC(=O)Nc1ccc2c(c1)C(=NNC(N)=S)c1ccccc1-2 | - | -79 | -65 | . | -
CCC(=O)N1CCc2cc(S(=O)(=O)CCC(=O)NCc3cccc(OC)c3)ccc21 | -66 | - | . | - | -
Cc1ccc(S(=O)(=O)Nc2ccc(O)c3ncccc23)cc1 | - | -90.7 | -92.9 | - | -
O=C(Cn1c(SCCOc2ccccc2Cl)nc2ccccc21)N1CCCCC1 | . | . | . | . | -
CC(=O)/C(=N\Nc1ccccc1Cl)Sc1cccc2cccnc12 | - | -89 | -92 | - | -
COc1ccc(N(C(=O)COc2c(C)cccc2C)S(=O)(=O)c2ccc(Cl)cc2)cc1 | . | . | . | . | -
Cc1ccnc(NC(c2ccccc2F)c2ccc3cccnc3c2O)c1 (configuration not stated) | . | . | . | . | -
Cc1ccc(-c2nc(CN(Cc3c(C)nn(C)c3C)C(C)C)c(C)o2)o1 | - | -89.7 | - | - | -
CN(C)CCNc1cccc2sc3ccc(O)cc3c(=O)c12 | - | ? | -67 | . | -
CCCC(=O)NC(c1ccc(C(C)C)cc1)c1ccc2cccnc2c1O (configuration not stated) | - | ? | -65 | - | -
Cc1nc(C)c(C(=O)N/N=C/c2cc(Br)ccc2O)s1 | - | ? | -84 | - | -
COc1ccc(CN2C(=O)c3cccnc3C2Nc2ccc(OC)c(Cl)c2)cc1 (configuration not stated) | -71 | - | - | - | -
Cc1ccc2cccc(NC(=O)c3ccc(-c4cccc(Cl)c4Cl)o3)c2n1 | . | . | . | . | -
CCN(CC)CCCNc1ccc2ncn3c4ccc(O)cc4c(=O)c1c23 | - | ? | - | . | -50.4
COc1ccccc1C(=O)Nc1nc2ccccc2[nH]1 | - | - | - | - | -91
O=C(COc1ccccc1-c1nc(-c2ccccc2)no1)Nc1cccc([N+](=O)[O-])c1 | . | . | . | . | -
Cn1c(=O)cc2c3c(c(N4CCCCC4)ccc31)C(=O)c1ccccc1-2 | - | ? | . | - | -
Cc1nc2nc(CNC(=O)c3cccc(F)c3)nn2c(C)c1CCC(=O)Nc1cccc(Cl)c1 | . | . | . | . | -
O=C(COc1ccc(Cl)cc1)NNC(=S)NCc1ccccc1 | - | - | - | - | -
CCOc1ncc(F)c(=O)[nH]1 | . | . | . | . | -
Cc1cccc(OC(=O)CN2C(=O)C3C4CCC(C4)C3C2=O)c1C (configuration not stated) | - | - | - | - | -85
O=C1Cc2cc(Cl)ccc2N1 | . | . | . | . | -
Cc1ccc(Nc2cc(C)nc3nncn23)c(C)c1 | . | . | . | . | -
OCCN(Cc1cccnc1)Cc1ccccn1 | - | -89 | - | . | ?
O=C(Nc1ccccn1)c1ccc2c(c1)OCCO2 | - | - | - | - | -
COC(=O)c1ccc(C2C=C(c3ccc(Cl)cc3)Nc3nc4ccccc4n32)cc1 (configuration not stated) | . | . | . | . | -
Oc1c(C(c2ccccn2)N2CCCCC2)cc(Cl)c2cccnc12 (configuration not stated) | - | -92 | -93 | - | -
Cc1ccc(C(=O)OC2OC(=O)C(Cl)=C2N2CCOCC2)cc1 (configuration not stated) | -49.6 | - | - | - | -
CCOc1ccc(NC2=C(OC)C(=O)c3ccccc3C2=O)cc1 | - | -75 | ? | - | -
CC(=O)Oc1ccc2c(c1)Oc1cc(OC(C)=O)ccc1C21OC(=O)c2ccccc21 | - | -81.7 | - | ? | -
